Screening results deposited in PubChem BioAssay by National Center for Advancing Translational Sciences (NCATS).
Compounds with a hit are over-represented: about 21% of the library has one in this group of screens.
SARS PLpro yeast: inhibitors of SARS-CoV papain-like protease in yeast. S. cerevisiae expressing SARS-CoV PLpro, growth rescue. 0.19% of 330,000 active. AID 485353. Potency, µM (series often up to 32.9 µM), usual class: activators; also: nearly all actives have a fitted effect of over 55% in size
Pf growth 96h: P. falciparum growth inhibition at 96 hours. P. falciparum luciferase reporter growth, 96 h. Potency, µM (highest dose often 28.7 µM), usual class: inhibitors. 6.9% of 320,000 active; active = well fitted inhibition curve with a large enough effect; inconclusive = small, poorly fitted or top-dose-only effect, or another doubt; inactive = no such curve, though single readings can be large or run the other way
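Erythrocytes infected with luciferase-expressing P. falciparum were dispensed at 2% hematocrit and 0.05% parasitemia (final), then incubated with compounds 96 hours at 37 C in 5% CO2. Luminescence after detection reagent addition reported growth.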
Pf growth 48h: inhibits P. falciparum growth in the first generation, 48 h | P. falciparum luciferase growth in erythrocytes, 48 h | Potency, µM (doses to about 28.7 µM), hits mostly inhibitors | 5.9% of 310,000 active; active = well fitted inhibition curve with a large enough effect; inconclusive = small, poorly fitted or top-dose-only effect, or another doubt; inactive = no such curve, though single readings can be large or run the other way
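Luciferase-expressing parasites in RBCs, 2% Hct / 0.1% parasitemia final; RPMI 1640 + 0.5% Albumax; 37 C, 5% CO2, one generation; luminescence read-out, lower signal = inhibition.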
CHX counter: affects cycloheximide protein synthesis inhibition readout, counter-screen; AID 2314; cell reporter, cycloheximide protein synthesis inhibition counterscreen; 12% of 300,000 active; max response, %; in the data active = max response mostly above about 13%, no sharp cut-off; inactive = mostly below about 14%; also: read at 38.3 µM for the half of the compounds with a filed dose
NS1 function inh: influenza NS1 inhibition; Potency, µM (doses to about 46.1 µM); 0.4% of 270,000 active; AID 2326; also: actives are rising curves; nearly all actives have a fitted effect of over 50% in size
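In this qHTS, NS1 from influenza A is expressed in budding yeast, where it slows growth. Cells are switched from glucose to 2% galactose medium (pH 6.0, -URA), treated with compound, and growth recovery is read at OD600.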
Shiga inhibitor: Shiga toxin inhibition. inhibition, % at 38.7 µM. Vero cells, Shiga toxin protein synthesis inhibition reporter. AID 2315. 9.2% of 290,000 active; in the data active = inhibition mostly above about 28%, no sharp cut-off; inactive = mostly below about 43%
Of the large screens only hits and unclear results are named; the others gave an inactive call. Unless noted, calls follow the shape of the full dose curve.

CCC(=O)Nc1ccc(C(=O)NNC(=O)c2cccc(C)c2)cc1	none (no result: Pf growth 48h)
Cc1ccc2oc(-c3cccc(NC(=O)/C=C/c4cccc([N+](=O)[O-])c4)c3C)nc2c1	Pf growth 96h 2.3µM, Pf growth 48h inconclusive, CHX counter 57, Shiga inhibitor 97
O=C(N/N=C/c1ccc(-c2ccccc2[N+](=O)[O-])o1)[C@H]1C[C@@H]1c1ccccc1	CHX counter 31, Shiga inhibitor active
Cn1cccc1Cc1nnc(SCC(=O)N2CCCc3ccccc32)n1-c1ccc(F)cc1	Pf growth 96h 8.3µM, Pf growth 48h inconclusive
CN(C(=O)CSc1nc(N)cc(N)n1)C1CCS(=O)(=O)C1 (stereo not drawn)	none
CC(C)(C)[C@H]1C=C(C(=O)N2CCN(Cc3ccc4c(c3)OCO4)CC2)O[C@@H](OCc2ccc(CO)cc2)C1	Pf growth 96h inconclusive, Pf growth 48h 10µM
O=C(Nc1ccc(Oc2ccccc2)nc1)C1CCCCN1Cc1ccc(O)cc1 (stereo not drawn)	Pf growth 96h inconclusive, Pf growth 48h inconclusive, CHX counter 20
COc1cc2nc(CN3CCN(S(=O)(=O)c4ccccc4C(F)(F)F)CC3)[nH]c(=O)c2cc1OC	none (no result: Pf growth 96h, Pf growth 48h, CHX counter, NS1 function inh, Shiga inhibitor)
OCCC1CN(Cc2cccn2-c2ncccn2)CCN1Cc1ccccc1 (stereo not drawn)	Pf growth 96h 13µM
O=C(NCc1ccccc1)c1ccc(Cl)cc1	none
CC1Sc2ccc(S(=O)(=O)N3CCC(C(=O)NCc4ccccc4)CC3)cc2NC1=O (stereo not drawn)	Pf growth 96h 1µM, Pf growth 48h inconclusive
Cc1ccc(N=C2CSC(=O)N2)cc1	none (no result: NS1 function inh)
CCC(Sc1nc2c(c(=O)n1CC)SC(C)C2)C(=O)OC (stereo not drawn)	Pf growth 96h 0.37µM, Pf growth 48h inconclusive
CCN1CCS/C1=C\C=C\C1=[N+](CC)CCS1	Pf growth 48h 0.928µM (no result: NS1 function inh)
CCOC(=O)C1CCN(C(=O)CCc2c(C)nc3c(-c4ccc(F)cc4)c(C)nn3c2C)CC1	Pf growth 96h 10.4µM (no result: Pf growth 48h)
Cc1ccc(CNC(=O)CN(C(=O)C2(C)CC(=O)N=C3C=CC=CN32)c2cc(C)ccc2C)cc1 (stereo not drawn)	none
CCOc1ccc(Nc2nc(Cc3nnc(SCC(=O)c4ccc(C)c(C)c4)o3)cs2)cc1	CHX counter 21 (no result: Pf growth 96h)
COC(=O)c1sccc1NC(=O)Nc1cccc(C)c1C	Pf growth 96h 4.1µM
CCOC(=O)C(C(=O)OCC)N(C#N)c1nc(N(C)C)nc(N(C)C)n1	none
OC[C@H]1O[C@H](OC[C@H]2O[C@H](OC[C@H]3O[C@H](O[C@]4(CO)O[C@H](CO)[C@@H](O)[C@@H]4O)[C@H](O)[C@@H](O)[C@@H]3O)[C@H](O)[C@@H](O)[C@H]2O)[C@H](O)[C@@H](O)[C@H]1O	none (no result: SARS PLpro yeast, CHX counter, NS1 function inh, Shiga inhibitor)
O=C(NC1CCCC1)c1noc2c1CCCCC2	CHX counter 36.9, Shiga inhibitor 152.0
Cc1ccc(N(C)C(=O)c2cnn(-c3ccccc3)c2C)c(C)c1	Pf growth 96h 5.2µM, Pf growth 48h 5.2µM (no result: Shiga inhibitor)
O=c1[nH]c(Nc2ccc3c(c2)OCCO3)nnc1Cc1ccccc1	Pf growth 48h inconclusive (no result: NS1 function inh)
CC(C)c1ccc(C(=O)NN2CCOCC2)cc1	none
CCc1ccc2[nH]c(C)c(CN3CCCCCC3)c(=O)c2c1	none
CCCN1C(=O)c2ccccc2NC1c1ccc(Cl)cc1 (stereo not drawn)	Pf growth 48h 13.1µM
Cc1ccc(NC(=O)COC(=O)CC2CCCC2)cc1Cl	none (no result: NS1 function inh)
CN(C(=O)COC(=O)c1cc(S(=O)(=O)N2CCOCC2)ccc1Cl)C1CCS(=O)(=O)C1 (stereo not drawn)	none (no result: CHX counter, NS1 function inh, Shiga inhibitor)
CC(C)CC(NC(=O)C1CCC(C)CC1)C(=O)Nc1ccccn1 (stereo not drawn)	Pf growth 96h inconclusive, CHX counter 27, Shiga inhibitor 131
COc1ccc(/C=N/NC(=O)c2nonc2C)cc1	CHX counter 44, Shiga inhibitor 62
Cc1ccc(NC(=O)O/N=C/c2ccc(N(C)C)cc2)cc1	CHX counter 21
O=C(O)CCN1C(=O)C2C3C=CC(C3)C2C1=O (stereo not drawn)	Pf growth 96h inconclusive
S=C(NCCc1ccccc1)Nc1c(Cl)cccc1Cl	none
CCOC(=O)c1ccc(-[n+]2c(-c3ccccc3)cc(-c3ccccc3)cc2-c2ccccc2)cc1	Pf growth 96h 1.2µM, Pf growth 48h 2.9µM (no result: CHX counter, NS1 function inh, Shiga inhibitor)
Cc1ccc(C)c(OCCC(=O)NCCc2ccc(F)cc2)c1	none
CCN(CC)CCNC(=S)Nc1ccc(Cl)cc1	none
CCCc1nnc2n1N=C(c1ccc(C)cc1)CS2	Pf growth 96h inconclusive
Cc1cccc(S(=O)(=O)C(C#N)c2nc3ccccc3nc2N2CC(C)OC(C)C2)c1 (stereo not drawn)	Pf growth 48h inconclusive (no result: SARS PLpro yeast)
CSc1ccc(-c2nnn(Cc3ccccn3)n2)cc1	Pf growth 96h inconclusive, CHX counter 19, Shiga inhibitor 79
COc1ccccc1N1CCN(C2=NS(=O)(=O)c3ccccc32)CC1	CHX counter 12
COc1ccc(-c2ccc(-c3noc(-c4ccccc4C)n3)c(OC)n2)cc1	none (no result: Pf growth 96h)
COc1ccc(C(CNC(=O)c2ccc(NS(=O)(=O)c3cccc([N+](=O)[O-])c3)cc2)N2CCOCC2)cc1 (stereo not drawn)	Pf growth 96h inconclusive, Pf growth 48h inconclusive
CCN1C(=O)[C@H]2[C@@H](c3ccc(-c4cc(C(C)=O)cs4)cc3)N[C@@](Cc3ccccc3)(C(=O)OC)[C@H]2C1=O	none (no result: Pf growth 96h, Pf growth 48h, CHX counter, NS1 function inh, Shiga inhibitor)
O=C(Cc1ccccc1)N/N=C/c1cc(Br)cc(Cl)c1O	Pf growth 96h inconclusive (no result: NS1 function inh)
N/C(=N\OC(=O)CCC1CCCC1)c1cccc([N+](=O)[O-])c1	CHX counter 18
COc1ccc(CNc2nc(SCC(=O)NCc3ccco3)nc3ccccc23)cc1	Pf growth 48h 9.3µM
COc1cccc(CN2CCNC(=O)C2CC(=O)NC2CCCC2)c1OC (stereo not drawn)	Pf growth 96h inconclusive
Cc1nc(Nc2ccccc2)sc1-c1ccccc1	CHX counter 35, Shiga inhibitor 88
CCCCNC(=O)C(=O)NCC1CCCN1S(=O)(=O)c1cccs1 (stereo not drawn)	Pf growth 96h inconclusive, Pf growth 48h inconclusive (no result: CHX counter, NS1 function inh, Shiga inhibitor)
COc1cc(CC(=O)O)ccc1OCc1ccccc1	none
Cc1nc2sc(-c3ccccc3)cc2c(=O)n1N	CHX counter 44, Shiga inhibitor 56
Cc1csc(NC(=O)CS(=O)(=O)c2ccccc2)n1	Pf growth 96h inconclusive, CHX counter 28, Shiga inhibitor 48 (no result: NS1 function inh)
Cc1ccc(-n2ncc3c(=O)n(CC(=O)N4CCCCCC4)cnc32)cc1	none (no result: Pf growth 96h)
CCN(CC(=O)Nc1c(F)cccc1F)C(=O)c1ccc(C#N)cc1	none
O=C(NCCOc1cccnc1)C1CCC(=O)N(Cc2ccccc2F)C1 (stereo not drawn)	none
CCCN1C2CCCC1CC(NC(=O)c1ccc(Br)cc1)C2 (stereo not drawn)	Pf growth 48h inconclusive (no result: SARS PLpro yeast)
OCCC1CN(Cc2cccc3nccnc23)CCN1C1CCCC1 (stereo not drawn)	Pf growth 96h 13µM
COc1cnc(-c2ccccn2)nc1Sc1ccc(C)cc1	SARS PLpro yeast inconclusive, Pf growth 96h inconclusive, Pf growth 48h 11.7µM (no result: NS1 function inh)
